# Assay results from PubChem BioAssay (NCI).
# This is part of a sample that, as a whole, favours compounds with a hit. Of some 83,000 tested, about 20% had one in any assay.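 Percent growth is the endpoint: 0 to 100 indicates growth inhibition (40 means 60% inhibition), 0 means no net growth, and negative values indicate cell death.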 Unmarked numbers belong to inactive results. Active and inactive are the calls of the source. How the source made its calls: active means growth percent below 10; inactive means the rest.
# What was measured:
# Test in all cases: NCI-60 one-dose screen, 48 h (100 = growth as untreated, 0 = no growth, -100 = all killed)
# Details in all cases: 10 µM unless noted
# SK-MEL-2 melanoma = tested on: SK-MEL-2 melanoma
# EKVX NSCLC = tested on: EKVX NSCLC
# SN12C renal = tested on: SN12C renal
# UO-31 renal = tested on: UO-31 renal
# TK-10 renal = tested on: TK-10 renal
# ACHN renal = tested on: ACHN renal
# CAKI-1 renal = tested on: CAKI-1 renal
# A498 renal = tested on: A498 renal
# CCRF-CEM leukemia = tested on: CCRF-CEM leukemia
# MOLT-4 leukemia = tested on: MOLT-4 leukemia
SMILES,growth (SK-MEL-2 melanoma),growth (EKVX NSCLC),growth (SN12C renal),growth (UO-31 renal),growth (TK-10 renal),growth (ACHN renal),growth (CAKI-1 renal),growth (A498 renal),growth (CCRF-CEM leukemia),growth (MOLT-4 leukemia)
Cc1ccc(-c2csc(N(C(=O)N3CCN(c4cc5c(cc4F)c(=O)c(C(=O)O)cn5C4CC4)CC3)c3ccccc3)n2)cc1,-4.42% (active),20.9%,9.07% (active),7.46% (active),20.6%,5.63% (active),2.42% (active),7.58% (active),21%,16.6%
Cc1nn(-c2cc(NC3CCC(O)CC3)c3c(=O)[nH]c(CCC(F)(F)F)cc3c2)c2c1C(=O)CC(C)(C)C2 (stereo not given),60.3%,54%,46.2%,39%,61.7%,31.5%,47.4%,12.4%,66.6%,40.8%
O=S(=O)(Oc1ccc(Br)cc1)c1ccc(Cl)cc1,116%,95.7%,105%,82.3%,84.1%,117%,105%,86.6%,97%,85.1%
CC(=O)O[C@H]1C[C@@H]2C(C)(C)C(=O)CC[C@@]2(C)c2ccc(C(C)C)cc21,109%,99.3%,107%,91.8%,97.2%,107%,89.6%,100%,108%,108%
COc1ccc2nc(Cl)c(/C=C3\CC(c4ccccc4)=NN(c4ccccc4)C3=O)cc2c1,63.4%,67.7%,72.3%,61.7%,78.6%,18.4%,14.5%,46.9%,96.9%,79.8%
O=C(/C=C/c1ccc(Cl)cc1)c1cccc(OCCCOc2cccc(C(=O)/C=C/c3ccc(Cl)cc3)c2)c1,107%,107%,103%,86.1%,95.6%,99.6%,95.4%,94.9%,92.9%,93.3%
Fc1ccc(Cn2cc(CSc3nc4ccccc4o3)nn2)cc1,99.1%,108%,96.5%,83.6%,95.7%,102%,91.3%,98%,100%,92.7%
C=CCOC(=O)C1=C(C)N(CC)C(=O)NC1c1c(Cl)n(C)c2ccccc12 (stereo not given),108%,98.4%,102%,76.1%,102%,82.2%,61.5%,95%,-28% (active),93.7%
O=C(Nc1ccc(Cl)cc1)Oc1c(Cl)c(Cl)c(Cl)c(Cl)c1Cl,95.7%,80.6%,97.6%,78.5%,115%,87.9%,86.1%,74.6%,92.1%,95.6%
CC[C@]12C=CCN3CC[C@@]4(c5ccc(OC)cc5N(C)[C@H]4[C@@](O)(C(=O)OC)[C@@H]1OC(=O)CCC[P+](c1ccccc1)(c1ccccc1)c1ccccc1)[C@@H]32,-65.3% (active),10.3%,2.73% (active),80%,22.3%,89.9%,52.2%,13.7%,11.1%,5.41% (active)
CCCCNc1nnc2n(Cc3ccccc3)c(=O)c3c4c(sc3n12)CCCC4,41.6%,60.8%,46%,34.2%,59.3%,40.8%,42.6%,45.4%,59.2%,10.4%
Cc1cccc2c1C[C@@]1(C2=O)C(c2ccc(C(C)(C)C)cc2)=NOS1=O (stereo not given in full),93.1%,79.2%,92.3%,77.1%,158%,108%,94.2%,77.1%,83.6%,80.1%
Cc1c2ccncc2c(C)c2c1c1cc(CO)ccc1n2C,-7.55% (active),1.54% (active),6.64% (active),3.77% (active),-21.4% (active),0.85% (active),8.35% (active),-81.7% (active),8.76% (active),6.68% (active)
Oc1c(CN2CCC(N3CCCCC3)CC2)cc(Cc2cc(CN3CCC(N4CCCCC4)CC3)c(O)c3ncccc23)c2cccnc12,41.4%,26%,34.2%,12.4%,33.5%,13.8%,25.5%,77.7%,6.54% (active),6.56% (active)
Cc1cccc(-c2nc(Nc3ccc4ncsc4c3)c3ccccc3n2)n1,83.8%,79.1%,92%,69.1%,87.2%,91.9%,105%,83.6%,37.5%,64.2%
O=S(=O)(NCCNc1nccc(-c2c(-c3ccc(F)c(O)c3)nc3sccn23)n1)c1ccc(F)cc1,12.3%,55.7%,28.5%,3.56% (active),83.5%,19.7%,20.6%,70.9%,12.7%,11.7%
C/C=C(/C)n1cnc2c(Nc3ccccn3)nc(Cl)nc21,97.1%,96.9%,94.1%,80.8%,114%,99.9%,94.2%,111%,104%,100%
O=C(Nc1ccccc1N1CCCC1=O)c1oc2ccc(F)cc2c1-c1cnn(-c2ccccc2)c1,72.8% [50 µM],58.3% [50 µM],48.5% [50 µM],9.1% [50 µM] (active),95.4% [50 µM],46% [50 µM],35.7% [50 µM],29.2% [50 µM],56.6% [50 µM],37% [50 µM]
COc1cc(C(=O)c2c(-c3ccccc3)oc3c(OC)cccc23)cc(OC)c1OC,53%,35.3%,22.1%,28.2%,61.4%,17.7%,19.6%,-28% (active),10.2%,11.4%
CN1CCN(C(=O)C(C)(C)c2ccc(C(=O)Nc3cn4cc(-c5ccncc5)ccc4n3)cc2)CC1,-26.7% (active),17.9%,15.6%,-23.7% (active),0.354% (active),2.6% (active),-5.37% (active),-63.2% (active),16%,11.3%
C=C(CNCCc1ccc(O)cc1)[C@@H]1CC[C@]2(CO)CC[C@]3(C)[C@H](CC[C@@H]4[C@@]5(C)CCC(=O)C(C)(C)[C@@H]5CC[C@]43C)[C@@H]12,37.5%,80%,24.5%,27.1%,67.4%,12.6%,58.2%,84.1%,-9.98% (active),1.2% (active)
N#Cc1c(-c2ccccc2)nc(SCC(O)CN2CCOCC2)nc1N1CCOCC1 (stereo not given),7.33% (active),65.4%,57.8%,41.7%,40.8%,54.4%,37.4%,-3.34% (active),88%,83.2%
O=C(/C=C/c1ccc(Oc2ccc(Br)cc2)cc1)c1ccc(Br)cc1,96.5%,103%,97.2%,78.8%,95.2%,102%,93.5%,73.6%,91.9%,90.5%
Cc1ccc(S(=O)(=O)Oc2ccc3sc4cccc(NCCN(C)C)c4c(=O)c3c2)cc1,-71.2% (active),-84% (active),-77.2% (active),-95.5% (active),-83.2% (active),-95.9% (active),-97.8% (active),-96% (active),-45.8% (active),-32.7% (active)
COc1ccc2c(c1)CCc1[nH]nc(-c3cc(OC)c(OC)c(OC)c3)c1-2,31.1%,33.7%,31.9%,13.8%,50.1%,25.4%,26%,-9.65% (active),0.932% (active),9.32% (active)
CCc1n(Cc2ccc3ccccc3n2)cc[n+]1Cc1ccc2ccccc2n1,-27.3% (active),31.9%,10.7%,89.5%,41.9%,93.3%,98%,84.9%,28.1%,28.6%
